In test [1] the test system is Wnt5a (protein binding on small-molecule microarray). Briefly: small molecules binding Wnt5a protein – biophysical, small-molecule microarray, 635/667 nm fluorescence, primary screen (AID 1142).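 Further: fluorescence read at 667 nm with signal to noise per printed feature.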 To be noted: 635 nm fluorescence, higher = more signal.
The nature of test [2]: ATP-based viability of Huh7 replicon cells – cell-based, CellTiter-Glo luminescence, basal, 48 h, cytotoxicity control for HCV replication inhibitor project, primary screen (AID 1143).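 Further: Huh7 hepatoma cells carrying a hepatitis C replication reporter with no stimulus; test concentration not given here.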 To be noted: higher = more signal, called active from +8 up or from −8 down.
Test [3] in a line: Pseudomonas biofilm growth suppression – PAO1 strain, BacTiter-Glo luminescence, LB-PBS, primary screen (AID 1144). To be noted: P. aeruginosa PAO1 biofilm, 12 h, higher = more signal.
Test [4] in a line: basal CRE-LacZ reporter activity in PC12 – cell-based, unstimulated, primary screen (AID 1145). To be noted: no forskolin, luminescence, 4.5 h, higher = more signal, called active from +8 up or from −8 down.
A short description of test [5]: forskolin-driven CRE-LacZ activity in PC12 – cell-based, CRE-LacZ reporter, forskolin-stimulated, primary screen (AID 1146).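 Further: PC12 cells with 6xCRE LacZ reporter stimulated by forskolin 10 µM; beta-galactosidase reporter signal reflecting CREB driven transcription.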 To be noted: luminescence, 4.5 h, higher = more signal, called active from +8 up or from −8 down.
Test [6] addresses Streptavidin (Streptomyces avidinii) (UniProt P22629). Briefly: compounds binding control protein streptavidin – biophysical, small-molecule microarray, 635/667 nm fluorescence, artefact control for SMM compound annotation, primary screen (AID 1147).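 Further: signal reflects streptavidin binding to arrayed compounds as a control protein.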 To be noted: higher = more signal.
A short description of test [7]: probe aInhba binding on compound microarray – biochemical, small-molecule microarray, 635/667 nm fluorescence, primary screen (AID 1148).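 Further: score merges 667nm spot fluorescence with signal-to-noise for antibody binding to printed compounds.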 To be noted: higher = more signal.
Test [8] has as its target Torsin-1A (Homo sapiens) (UniProt O14656). Kind of test: TOR1A wild-type binding on microarray – cell lysate, small-molecule microarray, lysate, 635/667 nm, primary screen (AID 1149). To be noted: COS7 hTOR1A-WT lysate, 635 nm fluorescence, higher = more signal.
For test [9] the target is unchanged. Kind of test: torsin A mutant lysate binding on microarrays – cell lysate, small-molecule microarray, COS7 lysate, 635/667 nm fluorescence, primary screen (AID 1150).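 Further: score pools 667 nm emission and signal to noise measuring lysate protein binding.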 To be noted: COS7 hTOR1A mutant lysate, 635 nm fluorescence, higher = more signal.
In test [10] the test system is Sonic hedgehog protein (Shh). Briefly: Sonic hedgehog microarray binding compounds – biochemical, small-molecule microarray, 635/667 nm fluorescence, primary screen (AID 1151).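 Further: Shh protein binding to compounds spotted on small-molecule microarray slides; score combines spot fluorescence intensity with signal-to-noise across triplicate slides.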 To be noted: 635 nm fluorescence, higher = more signal.

Each structure is given as a SMILES string. Active and inactive are the calls of the source. Unless noted, how the calls were made is not given here.

Sequence of Torsin-1A (Homo sapiens) (O14656 whole entry, looked up): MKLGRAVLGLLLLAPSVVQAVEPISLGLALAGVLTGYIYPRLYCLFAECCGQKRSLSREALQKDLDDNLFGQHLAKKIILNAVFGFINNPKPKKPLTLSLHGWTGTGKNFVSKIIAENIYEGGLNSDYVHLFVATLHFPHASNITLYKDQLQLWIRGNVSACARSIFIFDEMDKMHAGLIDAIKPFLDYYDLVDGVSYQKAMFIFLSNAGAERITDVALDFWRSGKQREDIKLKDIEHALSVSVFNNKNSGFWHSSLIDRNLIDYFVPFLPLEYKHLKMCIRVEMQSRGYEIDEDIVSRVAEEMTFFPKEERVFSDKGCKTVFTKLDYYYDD
Sequence of Streptavidin (Streptomyces avidinii) (P22629 whole entry, looked up): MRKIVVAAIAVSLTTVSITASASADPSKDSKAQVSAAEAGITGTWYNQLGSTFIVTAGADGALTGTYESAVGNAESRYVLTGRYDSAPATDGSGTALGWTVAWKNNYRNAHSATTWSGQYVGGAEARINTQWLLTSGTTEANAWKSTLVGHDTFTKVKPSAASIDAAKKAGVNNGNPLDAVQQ

Regarding `[N-]=[N+]=NCc1ccccc1[C@H]1OC(c2ccc(OCCCO)cc2)=N[C@@]1(Cc1ccccc1)C(=O)N1CCCCC1`, the composite z-score came to 1.5 in test [1]; 0.733 in [6]; 0.204 in test [7]; 0.178 in the test with Torsin-1A (Homo sapiens) [8]; 0.392 in the test with Torsin-1A (Homo sapiens) [9]; 0.413 in test [10]. The z-score was -5.29 (inactive) in test [2], 0.437 (inactive) in test [3], -0.16 (inactive) in test [4] and 0.357 (inactive) in test [5].

As to `COCCCNC(=O)[C@]1(Cc2ccccc2)N=C(c2ccc(OCCCO)cc2)O[C@@H]1c1ccccc1CN=[N+]=[N-]`, the composite z-score in test [1] was 0.703; in test [6], 1.31; in test [7], 0.491; with Torsin-1A (Homo sapiens) [8] it was 0.52; with Torsin-1A (Homo sapiens) [9], 0.82; in [10], -0.147. Moreover, the z-score is -3.68 (inactive) in test [2], -0.0105 (inactive) in test [3], -0.09 (inactive) in [4] and -1.03 (inactive) in test [5].

In the case of `COc1ccc([Si](C)(C)[C@@H]2[C@@H](CCn3cc([C@H](O)c4ccccc4)nn3)O[C@]3(C(=O)N(Cc4cccc(N5CCC5=O)c4)c4ccccc43)[C@H]2C)cc1`, the composite z-score was -0.166 in test [1]; 0.0185 in test [6]; -0.0477 in test [7]; 0.423 with Torsin-1A (Homo sapiens) [8]; 0.0953 in the test with Torsin-1A (Homo sapiens) [9]; 0.71 in test [10]. Further, the z-score in [2] is -2.43 (inactive); in [3], -1.1 (inactive); in test [4], -0.272 (inactive); in test [5], -0.144 (inactive).

Turning to `CC[C@@H]1C=C(C(=O)O)[C@H](c2ccc(C)cc2)N1S(=O)(=O)c1ccc(C)cc1`, the composite z-score in [1] is -0.412; in test [6] it was 0.583; in test [7], 0.0516; in the test with Torsin-1A (Homo sapiens) [8], 0.063; with Torsin-1A (Homo sapiens) [9], 0.247; in test [10], -0.103. Further, the z-score in test [2] was -0.52 (inactive); in [3] it was -0.498 (inactive); in [4], -0.527 (inactive); in test [5], 1.03 (inactive).

Regarding `C=CC[C@]1(C(=O)N2CCOCC2)N=C(c2ccc(OCCCO)cc2)O[C@H]1c1ccccc1N=[N+]=[N-]`, the composite z-score was 0.268 in test [1]; 0.883 in test [6]; 0.122 in test [7]; 0.35 in the test with Torsin-1A (Homo sapiens) [8]; 0.705 with Torsin-1A (Homo sapiens) [9]; -0.269 in test [10]. The z-score in test [2] was -4.25 (inactive); in test [3], -0.0153 (inactive); in test [4], -0.193 (inactive); in test [5], -1.78 (inactive).

On to `COC(=O)[C@@]1(Cc2ccc(OC)cc2)[C@H]2c3cc(C(=O)N4CCCC4)n(Cc4nc5ccccc5[nH]4)c3C[C@H]2CN1C(=O)c1ccccc1`, for which the composite z-score was 0.704 in test [1]; 1.78 in test [6]; 0.802 in test [7]; 0.0984 with Torsin-1A (Homo sapiens) [8]; 1.7 with Torsin-1A (Homo sapiens) [9]; -0.245 in test [10]. The z-score in [2] is -2 (inactive); in [3] it was 0.848 (inactive); in [4] it was -0.182 (inactive); in test [5] it was 0.147 (inactive).

`CC(C)[Si](C#CCCCC#N)(O[C@H](c1ccccc1)c1cn(Cc2cccc(Cl)c2)nn1)C(C)C`: the composite z-score was 0.182 in test [1]; -0.0708 in [6]; 0.0614 in test [7]; 1.42 with Torsin-1A (Homo sapiens) [8]; 0.392 with Torsin-1A (Homo sapiens) [9]; 1.21 in test [10]. For the same compound, the z-score in test [2] was -2.2 (inactive); in test [3] it was -0.603 (inactive); in test [4] it was -0.215 (inactive); in test [5], -0.859 (inactive).

For the compound `CCCCCN1CC=CC23O[C@@H]4C=CCOC(=O)[C@@H]4[C@H]2C(=O)N(C(C)CO)[C@@H]3C1=O` (stereo not given in full), the composite z-score in test [1] is -0.614; in [6], -0.541; in [7], -0.128; in the test with Torsin-1A (Homo sapiens) [8], 0.909; in the test with Torsin-1A (Homo sapiens) [9] it was -0.979; in test [10], -0.424. The z-score in [2] is 0.463 (inactive); in [3], 0.397 (inactive); in [4], -0.216 (inactive); in test [5], -0.315 (inactive).

As for `CC(=O)NCCCC[C@@H]1NC(=O)[C@H]2C[C@@H](C(=O)NCCCCCNC(=O)CS)[C@@H](c3ccc(O)cc3)N2C1=O`, the composite z-score is 0.0736 in [1]; -0.502 in test [6]; 0.0391 in test [7]; 0.261 in the test with Torsin-1A (Homo sapiens) [8]; -0.711 with Torsin-1A (Homo sapiens) [9]; 0.468 in test [10]. The z-score in test [2] is -0.47 (inactive); in test [3], -0.589 (inactive); in [4] it was -0.122 (inactive); in [5], -0.112 (inactive).

For `NC(=O)[C@@H]1[C@H]2C(=O)O[C@H](c3ccccc3)[C@H](c3ccccc3)N2[C@H](c2ccc(OCCO)cc2)[C@@]12C(=O)Nc1ccc(C#CC3=CCCCC3)cc12`, the composite z-score in [1] stood at 0.0384; in test [6], 0.778; in test [7], 0.0047; with Torsin-1A (Homo sapiens) [8] it was 0.618; with Torsin-1A (Homo sapiens) [9] it was 0.817; in [10] it was 1.24. Further, the z-score in [2] was -6.11 (inactive); in test [3], -1.74 (inactive); in test [4], -1.28 (inactive); in [5] it was -0.546 (inactive).

As to `O=C(NC1CC1)[C@@H]1c2ccccc2C(=O)N(C2Cc3ccccc3C2)[C@H]1c1ccc(CO)cc1`, the composite z-score is 0.336 in test [1]; -0.286 in test [6]; 0.116 in [7]; 0.795 with Torsin-1A (Homo sapiens) [8]; 1.28 in the test with Torsin-1A (Homo sapiens) [9]; 1.05 in [10]. For the same compound, the z-score was 0.192 (inactive) in [2], -0.994 (inactive) in test [3], 0.854 (inactive) in test [4] and -0.987 (inactive) in test [5].

For `COC(=O)[C@@]1(Cc2ccccc2)[C@H]2c3cc(C(=O)N(C)C)n(Cc4ccc(OC)c(OC)c4)c3C[C@H]2CN1C(=O)c1ccccc1`, the composite z-score was 1.15 in test [1]; 1.43 in test [6]; 0.498 in test [7]; 0.406 with Torsin-1A (Homo sapiens) [8]; 1.16 in the test with Torsin-1A (Homo sapiens) [9]; -0.735 in test [10]. For the same compound, the z-score is -2.81 (inactive) in [2], 0.655 (inactive) in test [3], 0.394 (inactive) in [4] and 0.786 (inactive) in test [5].

As for `O=C(CS)NCCCCCNC(=O)[C@@H]1C[C@@H]2C(=O)NCC(=O)N2[C@@H]1c1cccc(OCCO)c1`, the composite z-score is 0.134 in [1]; -0.774 in test [6]; 0.136 in test [7]; 0.396 with Torsin-1A (Homo sapiens) [8]; -0.0657 in the test with Torsin-1A (Homo sapiens) [9]; 1.77 in test [10]. The z-score in test [2] was -0.556 (inactive); in test [3] it was -1.2 (inactive); in [4] it was -0.268 (inactive); in [5], 0.0712 (inactive).

As for `COc1ccc([Si](C)(C)[C@@H]2[C@@H](CCO)O[C@]3(C(=O)N(Cc4cccc(N5CCOC5=O)c4)c4ccccc43)[C@H]2C)cc1`, the composite z-score in test [1] was 0.183; in test [6], 0.424; in [7], 0.0569; in the test with Torsin-1A (Homo sapiens) [8] it was 0.531; in the test with Torsin-1A (Homo sapiens) [9], 0.226; in test [10], 0.529. For the same compound, the z-score in test [2] is -5.47 (inactive); in test [3], -0.631 (inactive); in test [4], 8.62 (active); in test [5] it was -0.905 (inactive).
